Results reported in PubChem BioAssay (NCI).
Compounds without any hit were thinned out: in the full panel of roughly 83,000, 20% have a hit.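 Testing used 96-well plates and a 48-hour single-concentration exposure. Example: -40 means 40% of the starting cells died.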 A number with no mark means an inactive call. Calls of active or inactive are those of the source. How the source made its calls: active means growth percent below 10; inactive means the rest.

What was measured:
Test in all cases: NCI-60 one-dose screen, 48 h (100 = growth as untreated, 0 = no growth, -100 = all killed)
Conditions in all cases: 10 µM unless noted
NCI-H23 lung = test system: NCI-H23 lung
NCI-H226 lung = test system: NCI-H226 lung
NCI-H322M lung = test system: NCI-H322M lung
HOP-62 NSCLC = test system: HOP-62 NSCLC
NCI-H522 lung = test system: NCI-H522 lung
A549/ATCC NSCLC = test system: A549/ATCC NSCLC
786-0 renal = test system: 786-0 renal
COLO 205 colon = test system: COLO 205 colon
DU-145 prostate = test system: DU-145 prostate
MALME-3M melanoma = test system: MALME-3M melanoma
MDA-MB-231 breast = test system: MDA-MB-231 breast
RXF 393 renal = test system: RXF 393 renal
SF-268 CNS = test system: SF-268 CNS
SF-295 CNS = test system: SF-295 CNS
UACC-257 melanoma = test system: UACC-257 melanoma
M14 melanoma = test system: M14 melanoma
HCT-15 colon = test system: HCT-15 colon
K-562 leukemia = test system: K-562 leukemia
SF-539 CNS = test system: SF-539 CNS

| Compound | growth (NCI-H23 lung) | growth (NCI-H226 lung) | growth (NCI-H322M lung) | growth (HOP-62 NSCLC) | growth (NCI-H522 lung) | growth (A549/ATCC NSCLC) | growth (786-0 renal) | growth (COLO 205 colon) | growth (DU-145 prostate) | growth (MALME-3M melanoma) | growth (MDA-MB-231 breast) | growth (RXF 393 renal) | growth (SF-268 CNS) | growth (SF-295 CNS) | growth (UACC-257 melanoma) | growth (M14 melanoma) | growth (HCT-15 colon) | growth (K-562 leukemia) | growth (SF-539 CNS) |
| --- | --- | --- | --- | --- | --- | --- | --- | --- | --- | --- | --- | --- | --- | --- | --- | --- | --- | --- | --- |
| Cc1nn(-c2ccccc2)c(Cl)c1C(CC(=O)c1ccc(Cl)cc1)CC(=O)c1ccc(Cl)cc1 | 87.2% | 88.6% | 99% | 97.8% | 71.6% | 84.3% | 81.8% | 98.5% | 103% | 94.7% | 80.5% | 92.2% | 91.3% | 92.4% | 100% | 83.9% | 86.6% | – | – |
| COc1cc(/C=C/C(=O)Nc2ccc3c(c2)/C(=C\c2cccn2C)C(=O)N3)cc(OC)c1OC | 57% | 67.3% | 61.2% | 45.5% | 5.66% (active) | 37.5% | 54.8% | 53.7% | 63% | – | 36.5% | – | 69.3% | 38.3% | 62% | 49.5% | 32.5% | 28.4% | 56.7% |
| COc1ccc(-c2nc3sccn3c2-c2ccnc(S(C)(=O)=O)n2)cc1 | 100% | 90.4% | 55.4% | 78.7% | 26.7% | 105% | 99.1% | 84.2% | 56.7% | 75.1% | 84.3% | 97.5% | 95% | 74.9% | 111% | 102% | 84.3% | – | 109% |
| COc1ccc(-c2cncn2-c2ccc(-c3nc4cc(OC)c(OC)c(OC)c4s3)cc2)cc1N | 72.9% | 64.5% | 84.1% | 101% | 46% | 47.9% | 55.2% | 46.2% | 92.6% | 57.9% | 76.4% | 75.8% | 93.1% | 50% | 71.6% | 46.5% | 42.1% | 41% | 87.8% |
| CCCCCCCCCCCCCCCCCc1nccn1CCO | 70.7% | 97.3% | 78.1% | 68% | 52.6% | 64.7% | 62.3% | 19% | 90% | 89.7% | 69.6% | 72.3% | 73.5% | 144% | 90.2% | 64.9% | 8.52% (active) | 3.81% (active) | 66.5% |
| O=C(CSc1nnc(Nc2ccccc2)s1)NCCc1ccc(F)cc1 | 131% | 85.1% | 115% | 103% | 91.5% | 124% | 95.6% | – | 105% | 97.4% | 91.5% | 113% | 109% | 102% | – | 103% | 120% | 107% | 96.4% |
| C=Cc1nn2c(CCC(=O)c3nc4ccccc4[nH]3)nnc2s1 | 99.4% | 97.5% | 94% | 97.9% | 102% | 105% | 97.5% | – | – | 108% | 101% | 106% | 101% | 99.7% | 110% | – | 101% | – | 113% |
| O=c1ccn(C2OC(CO)C(O)C2F)c(=O)[nH]1 (stereo unspecified) | 90.5% | 101% | 117% | 103% | 109% | 109% | 99.2% | 128% | 119% | 116% | 117% | 132% | 111% | 105% | 114% | 108% | 112% | 117% | 103% |
| COC(=O)[C@]1(C(C)C)N[C@H](c2cn(-c3ccccc3)nc2-c2ccccc2)[C@@H]2C(=O)N(c3ccc(Cl)cc3)C(=O)[C@@H]21 | 92.9% | 105% | 99.1% | 95.7% | 81.4% | 101% | 81.9% | 106% | 111% | 107% | 105% | 113% | 90.8% | 106% | 107% | 87.6% | 96% | – | – |
| O=c1cc(-c2cccnc2)oc2c1ccc1ccccc12 | 69.9% | 91.5% | 117% | 88.6% | 62% | 65.6% | 81.3% | – | 88.6% | 156% | 70.7% | 68% | 54.8% | 70.1% | 82.9% | 103% | 72.7% | 53.9% | 54.6% |
| O=C1NC(=O)/C(=C\c2ccccc2)C2=C1CCCC2 | -44.7% (active) | 92.3% | 107% | 119% | -87.4% (active) | – | 61.7% | -63.2% (active) | 25.7% | 50.6% | 92.1% | 13.3% | 39.4% | 88.2% | -64.6% (active) | 36.4% | 20.9% | -37.8% (active) | 27.4% |
| O=C1/C(=C/c2ccc([N+](=O)[O-])s2)Oc2ccc(Br)cc21 | -48.3% (active) | -57% (active) | -29.7% (active) | -49.8% (active) | -77.7% (active) | -39.6% (active) | -13.4% (active) | -80% (active) | -72.1% (active) | -59.7% (active) | -64% (active) | -59.9% (active) | -52.1% (active) | -31.3% (active) | -39.2% (active) | -54.1% (active) | -3.34% (active) | -5.87% (active) | -73.7% (active) |
| Nc1ccc(C2=NN(c3ccccc3)C(c3ccc(Cl)cc3)C2)cc1 (stereo unspecified) | 92.8% | 90.9% | 88.2% | 87.2% | 22.7% | 83.1% | 78.4% | 101% | 81.7% | 105% | 88.5% | – | 82.5% | 86.6% | 82.1% | 72.7% | 48.7% | 17.5% | 81.2% |
| Oc1ccccc1/C=N\Nc1ccccc1 | 87.5% | 39.4% | 59.9% | 65.6% | 10.5% | 36.8% | 43.3% | 115% | 58.5% | 95% | 26.7% | – | 61.8% | 19.9% | 95.7% | 39.4% | 25.6% | – | 3.41% (active) |
| CSc1nnc(C2=CC(=O)c3ccccc3C2=O)n1-c1ccccc1 | 83.9% | 85.5% | 91.1% | 100% | 64.5% | 76.3% | 95.2% | 110% | 104% | 84.9% | 93.2% | – | 92% | 85.8% | 86.7% | 92% | 95.3% | -0.209% (active) | 98.1% |
